In PubChem BioAssay (Tox21):
Records with an inconclusive call do not appear. Active and inactive are the calls of the source. Calls come from the whole dose curve; as a rule, active = well fitted curve in the direction sought with a large enough effect in the repeat runs; inconclusive = weak or mixed curves; inactive = no such curve, though single readings can be large; an effect the other way counts as inactive or inconclusive.

How the values were obtained:
[1] = A CellTox Green Cytotoxicity Assay to monitor cytotoxicity in HepG2 cells - 0 hour (AID 1224882); note: nearly all actives have a fitted effect of over 35% in size
Summary of the method: (§1)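 Real-time, homogeneous cytotoxicity readout: dead-cell DNA staining by CellTox Green in HepG2 monolayers, fluorescence measured at timed intervals up to 40 h of continuous compound exposure.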

[2] = A CellTox Green Cytotoxicity Assay to monitor cytotoxicity in HEK293 cells - 8 hour (AID 1224884); note: nearly all actives have a fitted effect of over 35% in size; note: potency is the fitted concentration of half-maximal effect
Summary of the method: (§2)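 Cytotoxicity was tracked continuously in HEK293 cells by a DNA-binding dye excluded from viable cells. Compounds were transferred in DMSO 5 h after seeding; fluorescence was recorded at intervals up to 40 h.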

[3] = qHTS RealTime-Glo MT Cell Viability Assay in HepG2 cells - 16 hour (AID 1224885); note: nearly all actives have a fitted effect of over 50% in size; note: potency is the fitted concentration of half-maximal effect
Summary of the method: (§3)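 Cell number in HepG2 cultures estimated from NanoLuc luminescence generated by metabolic reduction of a prosubstrate by living cells. The homogeneous, nonlytic format allowed repeated reads at 0, 8, 16, 24, 32 and 40 h of compound exposure.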

[4] = qHTS RealTime-Glo MT Cell Viability Assay in HEK293 cells - 8 hour (AID 1224887); note: nearly all actives have a fitted effect of over 50% in size; note: potency is the fitted concentration of half-maximal effect; for activity change, negative = cytotoxicity: top concentration of the series differs between compounds
Summary of the method: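 Nonlytic bioluminescent viability monitoring. HEK293 at 600 cells/well with reagent; 5 h settle; compound transfer by pintool; plates held at 37 C and read at set time points.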

[5] = A CellTox Green Cytotoxicity Assay to monitor cytotoxicity in HEK293 cells - 16 hour (AID 1224888); note: nearly all actives have a fitted effect of over 35% in size; note: potency is the fitted concentration of half-maximal effect
Summary of the method: as §2

[6] = qHTS RealTime-Glo MT Cell Viability Assay in HepG2 cells - 0 hour (AID 1224889); note: nearly all actives have a fitted effect of over 50% in size; note: potency is the fitted concentration of half-maximal effect
Summary of the method: as §3

[7] = A CellTox Green Cytotoxicity Assay to monitor cytotoxicity in HepG2 cells - 8 hour (AID 1224890); note: nearly all actives have a fitted effect of over 45% in size; note: potency is the fitted concentration of half-maximal effect
Summary of the method: as §1

[8] = qHTS assay to identify small molecule antagonists of the estrogen receptor alpha (ER-alpha) signaling pathway using the BG1 cell line in the presence of 0.1 nM 17-beta-estradiol - cell viability counter screen (AID 1259241); note: nearly all actives have a fitted effect of over 40% in size; note: potency is the fitted concentration of half-maximal effect
Summary of the method: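 The cell line endogenously expresses full-length ER-alpha and carries four EREs driving luciferase. Cells are cultured 5 days hormone-free, treated 22 hr with compounds and 0.1 nM estradiol, then viability is read by fluorescence.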

[9] = A CellTox Green Cytotoxicity Assay to monitor cytotoxicity in HepG2 cells - 32 hour (AID 1224883); note: nearly all actives have a fitted effect of over 50% in size; note: potency is the fitted concentration of half-maximal effect
Summary of the method: as §1

[10] = qHTS RealTime-Glo MT Cell Viability Assay in HEK293 cells - 24 hour (AID 1224886); note: nearly all actives have a fitted effect of over 50% in size; note: potency is the fitted concentration of half-maximal effect; for activity change, negative = cytotoxicity: top concentration of the series differs between compounds
Summary of the method: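 Homogeneous bioluminescent viability format in HEK293 cells (600 cells/well). Following 5 h at 37 C/5% CO2, 23 nL compound was pintooled; the signal was measured repeatedly during 40 h incubation.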
% is set by controls: 0 for no effect and ±100 for the full control effect.

CSCCCN=C=S
inactive: Potency [1] | Potency [2] | Potency [3] | Potency [4] | Potency [5] | Potency [6] | Potency [7] | Potency [8]

Cn1[nH]nnc1=S
inactive: Potency [1] | Potency [9] | Potency [10] | Potency [5] | Potency [6] | Potency [7] | Potency [8]

c1ccc(Nc2ccc3ccccc3c2)cc1
active: Potency [9] 48.7 µM
inactive: Potency [1] | Potency [5] | Potency [6] | Potency [7] | Potency [8]

[Cl][Sb]([Cl])[Cl]
inactive: Potency [1] | Potency [2] | Potency [3] | Potency [5] | Potency [6] | Potency [7]
active: Potency [8] 27.3 µM

ClC1=C(Cl)[C@]2(Cl)[C@@H]3[C@@H]4C[C@@H]([C@H]5O[C@@H]45)[C@@H]3[C@@]1(Cl)C2(Cl)Cl
active: Potency [9] 54.9 µM | Potency [2] 27.5 µM | Potency [3] 43.6 µM | Potency [10] 21.9 µM | Potency [4] 38.9 µM | Potency [5] 49 µM | Potency [7] 49 µM
inactive: Potency [6] | Potency [8]

Clc1ccc(C(Cl)(Cl)Cl)c(Cl)c1
inactive: Potency [1] | Potency [3] | Potency [4] | Potency [6] | Potency [7] | Potency [8]

O=CC(Br)(Br)Br
active: Potency [9] 38.8 µM | Potency [3] 48.8 µM | Potency [10] 2.45 µM
inactive: Potency [2] | Potency [4] | Potency [5] | Potency [6] | Potency [7]

CC(C)CC(C)Nc1ccc(Nc2ccccc2)cc1 (centres undefined)
inactive: Potency [1] | Potency [2] | Potency [5]
active: Potency [10] 21.5 µM | Potency [4] 19.2 µM | Potency [6] 24.1 µM

COC(=O)N(C(=O)N1CO[C@@]2(C(=O)OC)Cc3cc(Cl)ccc3C2=N1)c1ccc(OC(F)(F)F)cc1
inactive: Potency [1] | Potency [9] | Potency [5] | Potency [6] | Potency [7] | Potency [8]

CC(=O)/C=C/c1ccc2c(c1)OCO2
inactive: Potency [1] | Potency [2] | Potency [3] | Potency [10] | Potency [5] | Potency [6] | Potency [7] | Potency [8]

CN(C)CCc1c[nH]c2cccc(O)c12
inactive: Potency [9] | Potency [2] | Potency [3] | Potency [10] | Potency [4] | Potency [5] | Potency [6]

Clc1ccc(CO/N=C(\Cn2ccnc2)c2ccc(Cl)cc2Cl)c(Cl)c1
inactive: Potency [1] | Potency [2] | Potency [5] | Potency [6] | Potency [8]
active: Potency [3] 21.3 µM | Potency [10] 21.3 µM | Potency [4] 19 µM

COc1cccc(C(=O)CCN[C@@H](C)[C@H](O)c2ccccc2)c1
inactive: Potency [1] | Potency [4] | Potency [6] | Potency [7] | Potency [8]

CC(=O)c1cc(C(C)(C)C)cc2c1CCC2(C)C
inactive: Potency [1] | Potency [2] | Potency [3] | Potency [10] | Potency [6] | Potency [8]

CC[C@H](C)[C@H]1O[C@]2(C=C[C@@H]1C)C[C@@H]1C[C@@H](C/C=C(\C)[C@@H](O[C@H]3C[C@H](OC)[C@@H](O[C@H]4C[C@H](OC)[C@@H](O)[C@H](C)O4)[C@H](C)O3)[C@@H](C)/C=C/C=C3\CO[C@@H]4[C@H](O)C(C)=C[C@@H](C(=O)O1)[C@]34O)O2
active: Potency [8] 32.2 µM
inactive: Potency [1] | Potency [4] | Potency [5] | Potency [6]

CC1(c2ccc(Oc3ccccc3)cc2)OC(=O)N(Nc2ccccc2)C1=O (centres undefined)
inactive: Potency [1] | Potency [6]
active: Potency [3] 49.3 µM | Potency [10] 43.9 µM | Potency [8] 21.8 µM

CC1(C)CC/C(=C/c2ccc(Cl)cc2)C1(O)Cn1cncn1 (centres undefined)
inactive: Potency [1] | Potency [2] | Potency [3] | Potency [6] | Potency [7]
active: Potency [10] 24.4 µM

CCC(C)c1cc([N+](=O)[O-])cc([N+](=O)[O-])c1OC(=O)C=C(C)C (centres undefined)
active: Potency [10] 38.9 µM | Potency [8] 61.1 µM
inactive: Potency [1] | Potency [2] | Potency [6]

[Cl][Sn]([c]1ccccc1)([c]1ccccc1)[c]1ccccc1
active: Potency [9] 2.61 µM | Potency [2] 2.33 µM | Potency [3] 2.93 µM | Potency [10] 0.262 µM | Potency [4] 0.737 µM | Potency [5] 2.33 µM | Potency [7] 9.28 µM
inactive: activity change, negative = cytotoxicity [6] 2.43% [at 15.8 µM]

CC1CCC(C(C)C)C(OC(=O)c2ccccc2N)C1 (centres undefined)
inactive: Potency [1] | Potency [3] | Potency [6] | Potency [7] | Potency [8]
active: Potency [2] 48.3 µM | Potency [10] 34.2 µM | Potency [4] 34.2 µM

BrCC(Br)c1ccccc1 (centres undefined)
inactive: Potency [9] | Potency [2] | Potency [3] | Potency [10] | Potency [4] | Potency [5] | Potency [6] | Potency [7] | Potency [8]

O=C(CBr)c1ccc(O)cc1
inactive: Potency [2] | Potency [3] | Potency [5] | Potency [6] | Potency [8]

O=C(Cl)c1ccc(Cl)cc1
inactive: Potency [9] | Potency [2] | Potency [3] | Potency [5] | Potency [7]

C=COCCCl
inactive: Potency [9] | Potency [2] | Potency [10] | Potency [4] | Potency [5] | Potency [6] | Potency [7] | Potency [8]

Cc1cc(C(F)(C(F)(F)F)C(F)(F)F)ccc1NC(=O)c1cccc(I)c1C(=O)NC(C)(C)CS(C)(=O)=O
inactive: Potency [9] | Potency [2] | Potency [3] | Potency [4] | Potency [5] | Potency [6] | Potency [7] | Potency [8]

O=c1c(C2CC(c3ccc(-c4ccc(Br)cc4)cc3)Cc3ccccc32)c(O)sc2ccccc12 (centres undefined)
inactive: Potency [9] | Potency [2] | Potency [10] | Potency [4] | Potency [5] | Potency [7] | Potency [8]
active: Potency [6] 6.74 µM

CN(C)C(=S)[S-].CN(C)C(=S)[S-].[Cu+2]
inactive: activity change, negative = cytotoxicity [6] -22.4% [at 15.8 µM]
active: Potency [9] 2.99 µM | Potency [3] 3.77 µM | Potency [10] 1.34 µM | Potency [5] 2.38 µM | Potency [8] 1.67 µM

CC(=O)C(Cl)(Cl)Cl
active: Potency [8] 20.9 µM
inactive: Potency [9] | Potency [2] | Potency [3] | Potency [5] | Potency [7]
